Hits are enriched below; roughly 3.8% of the tested compounds scored in any of these assays.
Nrf2 inh: inhibitors of Nrf2 signaling | A549 ARE-Fluc reporter, luciferase luminescence, 18-24 h | Potency, µM (titrated, usually from 46 µM), without a hit: top-dose activity change, negative = inhibition, hits mostly inhibitors | actives 2.1% (n = 360,000); also: % is scaled to controls: 0 for no effect and ±100 for the full control effect; nearly all actives have a fitted effect of over 60% in size
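A549 ARE_Fluc cells, 5000/well, 5% FBS OPTI-MEM; compounds in dose-response, 18-24 h at 37 °C/5% CO2; CellTiter-Fluor viability read (Ex 405/Em 525), then BugLite luciferase luminescence = Nrf2 activity.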
ATXN2 expr inh: ATXN2 expression inhibition. Potency, µM (highest dose often 57 µM), for inactives: at the highest dose activity change, negative = inhibition, actives largely listed as inhibitors. HEK-293 ATXN2-luciferase reporter, luminescence, 24 h. actives 0.72% (n = 360,000). AID 1745845; also: % is scaled to controls: 0 for no effect and ±100 for the full control effect; nearly all actives have a fitted effect of over 55% in size
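ATXN2-luciferase reporter cells (luciferase flanked by upstream and downstream ATXN2 gene portions) were treated 24 h at 37 °C with compounds at up to 57 uM. SteadyGlo luminescence gave expression; GF-AFC fluorescence gave viability.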
HepG2 viability: counter-screen for TGF-b inhibitors: cytotoxicity in HepG2 cells | AID 588856 | HepG2 CAGA-GFP viability, ATP luminescence, 18 h | Potency, µM (highest dose often 46.1 µM), for inactives: at the highest dose activity change, negative = cytotoxicity, hits mostly cytotoxic | actives 0.76% (n = 410,000)
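CellTiter-Glo luminescence gave cytotoxicity after 18 hours at 37 degrees C. The cells were HepG2 CAGA-GFP in 1% FBS DMEM, stimulated with 500 pg/mL TGF-beta after compound addition. %Activity was normalised to no-cell wells (complete cell-killing) and DMSO (no toxicity), and curves were fitted and classified.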
ATXN viability: cell viability loss in ATXN counter-screen. S2 cells (HEK-293 line with an ATXN2-luciferase reporter) viability, CellTiter-Fluor protease fluorescence, 24 h. Potency, µM (titrated, usually from 56.7 µM), actives largely listed as cytotoxic. actives 0.49% (n = 400,000). AID 651635; also: nearly all actives have a fitted effect of over 40% in size
A549 viability: counter-screen for Nrf2 inhibitors: cytotoxicity in A549 cells | actives 0.16% (n = 390,000) | Potency, µM (top dose mostly 46 µM), inactives show at the highest dose activity change, negative = cytotoxicity, most hits filed as inhibitors | A549 ARE-Fluc cells, CellTiter-Fluor viability, 18-24 h | AID 504648; also: % is scaled to controls: 0 for no effect and ±100 for the full control effect
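Cytotoxicity counterscreen: CellTiter-Fluor fluorescence was measured in A549 ARE_Fluc cells after 18-24 h of compound exposure in a concentration series. The subsequent BugLite luminescent read reports ARE-luciferase activity.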
TGFb SMAD3 inh: inhibitors of TGF-b signaling | HepG2 CAGA-GFP TGF-b/SMAD3 reporter, GFP fluorescence, 18 h; TGF-beta stimulated, 500 pg/mL final | Potency, µM (series often up to 46.1 µM), without a hit: at the top dose activity, negative = inhibition, usual class: inhibitors | actives 1.2% (n = 410,000); also: % is scaled to controls: 0 for no effect and ±100 for the full control effect; nearly all actives have a fitted effect of over 65% in size
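HEPG2 CAGA-GFP cells (1000/well, DMEM with 1% FBS) were pre-incubated 2 h at 37 degrees C, given compound by pin tool, then stimulated with TGF-beta at 500 pg/mL final for 18 h before per-cell GFP fluorescence imaging.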
Starred values were filed as active, the others as inactive; i = inactive; u = inconclusive; x = not tested or not shown; [ ] = another dose, or the depositor's remark. Calls follow the shape of the dose curve; as a rule, active = well fitted curve in the direction sought with a large enough effect; inconclusive = small, poorly fitted or top-dose-only effect, or another doubt; inactive = no such curve, though single readings can be large; an effect the other way counts as inactive or inconclusive. Potency is read from the fitted curve at half-maximal effect.

SMILES	Nrf2 inh	ATXN2 expr inh	HepG2 viability	ATXN viability	A549 viability	TGFb SMAD3 inh
CCOC(=O)c1ccc(N2C(=O)c3n[nH]c(-c4cccs4)c3C2c2cccc(O)c2)cc1 (stereo not given)	u	u	-82%	28µM*	-23%	11µM*
COc1ccc(-c2cnn3cc(-c4cccc(Cl)c4)cnc23)cc1	-3%	x	-7%	i	-1%	3%
Cn1nnnc1N=N/C(=N/Nc1ccccc1)c1ccccc1	-8%	2.5µM*	-36%	8.9µM*	1%	-8%
CCN1CCN(Cc2ccc(NC(=O)c3ccc(C)c(NC(=O)c4nccnc4N)c3)cc2C(F)(F)F)CC1	12%	28µM*	-118%	u	-6%	u
Oc1c(N=NC(=S)Nc2ccccc2F)c2ccccc2n1Cc1ccccc1Cl	u	-30%	-19%	u	u	-11%
CN(C)c1ccc(/C=C2/CCc3ccccc32)cc1	x	x	-51%	x	x	16µM*
CC(C)c1c(C(=O)NCC(C)(C)N2CCOCC2)cnn1-c1nccc(-c2ccccc2F)n1	x	x	x	i	x	x
Cc1ccc(-c2nc3c(c(SCC(=O)N4CCOCC4)n2)COC(C)(C)C3)cc1	u	11%	1%	i	0%	1%
Cc1ccc(OCC(=O)N(Cc2ccco2)Cc2ccco2)cc1C	-13%	x	-30%	x	-2%	-8%
COc1ccc(-n2c(-c3ccc(Br)cc3)c[n+]3c2CCCCC3)cc1	u	u	-7%	i	-2%	-24%
Cc1c(C(=O)NNC(=S)NCc2ccc(Cl)cc2)oc2ccccc12	-11%	-6%	-37%	i	1%	u
C=CCn1c(=O)c2ccccc2n2c(SCc3nnc(-c4ccccc4Br)o3)nnc12	4%	-8%	-27%	u	1%	-6%
O=C1[C@H](Cc2ccccc2)NCC=CC[C@H](c2ccc(Cl)cc2)N1Cc1ccc(Cl)cc1	u	u	-60%	32µM*	u	u
O=C(c1ccc(S(=O)(=O)NCC2CCCO2)cc1)N1CCc2ccccc21 (stereo not given)	26µM*	-15%	-5%	i	-22%	-19%
COc1cccc(NC(=O)c2sc(-n3nc(C)c(Cc4ccccc4Cl)c3C)nc2C)c1	12%	x	-2%	x	0%	18%
CCCOc1ccc(NC(=O)CC2C(=O)N(c3ccccc3)C(=O)N2Cc2ccc(F)cc2)cc1 (stereo not given)	22%	x	-69%	x	3%	10µM*
Cn1cc(CN2CCC(C(=O)NC(c3ccc(-c4ccccc4)cc3)c3cnccn3)CC2)c2ccccc21 (stereo not given)	x	-23%	11µM*	20µM*	x	u
CC(C)(C)NC(=O)c1cc([N+](=O)[O-])ccc1N1CCCCC1	1%	2%	2%	i	-10%	-1%
COc1ccc(Cc2c(-c3cccc(Cl)c3)nc3ccc(Br)cn23)c(C)c1	x	41%	-34%	u	x	u
CC1(C)Cc2nc3sc4c(SCC(=O)O)ncnc4c3cc2CO1	u	x	-12%	i	14%	-19%
CCCCCCSc1ccc(-c2nc3ccc(C)cn3c2NCCCC)cc1OC	x	0%	x	28µM*	x	x
O=C(N/N=C/c1sc(N2CCOCC2)nc1-c1ccccc1)c1ccccc1O	16µM*	u	-39%	i	23µM*	u
COc1ccc(C(=O)N/C(N)=N/c2nc3ccccc3o2)cc1	u	-7%	-43%	i	-27%	-6%
O=C(Nc1ccc(-c2nc3cc(NC(=O)c4cccs4)ccc3o2)cc1)c1cccs1	x	10µM*	2%	16µM*	0%	3%
C=CCSc1nnc(C2CCCN(Cc3ccccc3O)C2)n1C (stereo not given)	x	x	x	i	x	x
SMILES	Nrf2 inh	ATXN2 expr inh	HepG2 viability	ATXN viability	A549 viability	TGFb SMAD3 inh
COc1cc(C(=O)N2CCN(CCc3ccccn3)CC2)cc(OC)c1OC	12%	-1%	-1%	i	2%	10%
O=C(Nc1ccc(Oc2c(F)c(F)c(F)c(F)c2F)cc1)OC1CCN2Cc3ccccc3N=C12 (stereo not given)	23µM*	u	10µM*	u	21µM*	10µM*
Nc1ccc(SC(F)(F)F)cc1C(=O)c1ccccc1	-17%	-23%	-104%	i	u	13µM*
O=C(Nc1cccc(F)c1)c1ccc(-c2cccnc2)c2ccoc12	x	-28%	-34%	i	x	-13%
O=C1NC[C@H](Cc2ccccc2)N(C[C@@H]2CCCN2C[C@H](Cc2ccc(O)cc2)N2C[C@H](Cc3ccccc3)N(CC3CCCCCC3)C(=O)C2=O)C1=O	x	-28%	x	u	x	x
O=c1[nH]nc(CNc2cccc(C(F)(F)F)c2)c2ccccc12	13µM*	x	-30%	i	0%	-20%
CNC[C@H](CC1CCCCC1)NC[C@H](CO)NCCc1cccc(C(F)(F)F)c1	6%	28µM*	-103%	22µM*	2%	u
CCCC(=O)OCC(=O)c1[nH]c(C)c(C(C)=O)c1C	2%	-12%	20%	i	0%	-21%
NS(=O)(=O)c1ccc(CCNC(=O)Nc2ccc(Cl)c(Cl)c2)cc1	21µM*	u	-16%	i	-27%	-29%
CC1CCC(C(C)C)C(OC(=O)COC(=O)c2ccc(=O)[nH]c2)C1 (stereo not given)	u	4%	-29%	i	-17%	-23%
COc1ccccc1-c1cc(C(F)(F)F)nc(S(=O)(=O)CCCC(=O)Nc2cc(C)on2)n1	-21%	u	-35%	x	u	-6%
Cc1ccc(S(=O)(=O)Nc2cccc(C(=O)NC3CCN(Cc4ccccc4)CC3)c2)cc1F	10µM*	-25%	-38%	i	u	7%
Cc1ccc(N(CC(=O)N/N=C/c2cc(C)n(-c3ccccc3C)c2C)S(C)(=O)=O)cc1	-3%	-4%	-30%	i	-1%	u

Bioassay records (PubChem)
